# Assay results: paper PMC7862700, “An all-to-all approach to the identification of sequence-specific readers for epigenetic DNA modifications on cytosine”
# How the values were obtained:
# Experiment in all cases: DAPPL (digital affinity profiling via proximity ligation, sequencing); 10 mM Tris-HCl pH 7.5, 50 mM NaCl, 1 mM DTT, 4% glycerol, room temperature, 30 min; GST-TFs on glutathione beads, 16-mer random dsDNA library, 0.1% formaldehyde crosslink after washing; high values mean tight binding
# Details in all cases: protein: recombinant; tags: N-terminal GST; dsDNA, one strand shown
# ELK1 = target: T1, ELK1 (Homo sapiens, UniProt P19419 1-428)
# T1 sequence: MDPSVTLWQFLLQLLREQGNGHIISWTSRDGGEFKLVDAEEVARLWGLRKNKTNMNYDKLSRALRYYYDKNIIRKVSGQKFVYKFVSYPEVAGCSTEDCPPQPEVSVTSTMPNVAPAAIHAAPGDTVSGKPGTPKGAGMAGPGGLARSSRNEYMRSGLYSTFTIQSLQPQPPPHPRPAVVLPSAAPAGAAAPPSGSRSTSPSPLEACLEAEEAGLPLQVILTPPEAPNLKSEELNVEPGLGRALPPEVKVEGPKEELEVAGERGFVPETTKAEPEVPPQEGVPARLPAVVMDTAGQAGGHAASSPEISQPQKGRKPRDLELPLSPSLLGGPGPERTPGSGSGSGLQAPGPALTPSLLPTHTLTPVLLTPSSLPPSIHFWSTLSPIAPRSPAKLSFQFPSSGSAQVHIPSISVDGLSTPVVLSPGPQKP
# Summary of the method: (§1)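 Human transcription factors fused to GST were expressed in yeast, captured on glutathione beads, given DNA barcodes and pooled with a GST-only negative control. Pools were incubated with 200 nmole of a 16-mer random double-stranded DNA library in Tris/NaCl/DTT/glycerol buffer at room temperature for 30 min. They were then washed, crosslinked with 0.1% formaldehyde, proximity-ligated (BsaI/T4 ligase, 1 h, 37 °C), PCR-amplified and sequenced on an Illumina NextSeq500. Binding signal is each 6-mer's read frequency for a factor divided by its frequency for the GST control.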
# ERG = target: T2, ERG (Homo sapiens, UniProt P11308 1-479)
# T2 sequence: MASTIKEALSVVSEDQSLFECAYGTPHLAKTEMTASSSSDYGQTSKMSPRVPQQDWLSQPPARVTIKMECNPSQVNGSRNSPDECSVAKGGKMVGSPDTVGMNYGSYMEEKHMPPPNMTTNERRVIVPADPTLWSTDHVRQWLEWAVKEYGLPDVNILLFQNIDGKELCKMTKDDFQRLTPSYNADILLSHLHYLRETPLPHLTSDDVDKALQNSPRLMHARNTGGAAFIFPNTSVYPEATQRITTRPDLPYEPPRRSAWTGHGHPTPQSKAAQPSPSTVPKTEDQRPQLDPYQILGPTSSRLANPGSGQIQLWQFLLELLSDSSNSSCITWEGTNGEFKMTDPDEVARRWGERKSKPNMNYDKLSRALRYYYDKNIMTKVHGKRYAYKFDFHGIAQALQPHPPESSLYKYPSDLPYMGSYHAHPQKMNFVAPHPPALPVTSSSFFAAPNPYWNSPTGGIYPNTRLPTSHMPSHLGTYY
# Summary of the method: as §1
# ELF1 = ELF1 (Homo sapiens, UniProt P32519 1-619)
# Sequence of ELF1 (P32519 whole entry): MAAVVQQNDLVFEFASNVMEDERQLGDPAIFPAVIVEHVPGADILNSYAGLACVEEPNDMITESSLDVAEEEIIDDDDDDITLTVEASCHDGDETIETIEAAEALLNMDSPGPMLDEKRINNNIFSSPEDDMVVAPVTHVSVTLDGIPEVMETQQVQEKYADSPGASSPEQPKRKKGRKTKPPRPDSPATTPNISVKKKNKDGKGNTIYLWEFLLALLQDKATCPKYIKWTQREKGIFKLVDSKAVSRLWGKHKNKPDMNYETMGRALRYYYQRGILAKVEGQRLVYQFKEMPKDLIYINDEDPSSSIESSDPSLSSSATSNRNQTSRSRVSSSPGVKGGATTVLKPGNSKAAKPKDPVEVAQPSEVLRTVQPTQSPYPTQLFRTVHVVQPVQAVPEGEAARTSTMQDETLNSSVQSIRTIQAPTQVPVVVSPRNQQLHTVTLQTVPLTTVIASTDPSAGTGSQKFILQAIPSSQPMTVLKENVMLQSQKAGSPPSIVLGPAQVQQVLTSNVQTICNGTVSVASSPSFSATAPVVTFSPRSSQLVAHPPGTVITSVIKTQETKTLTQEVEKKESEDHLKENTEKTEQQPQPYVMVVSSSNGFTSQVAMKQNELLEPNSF
# Summary of the method: as §1
# EHF = target: T3, EHF (Homo sapiens, UniProt Q9NZC4 1-300)
# T3 sequence: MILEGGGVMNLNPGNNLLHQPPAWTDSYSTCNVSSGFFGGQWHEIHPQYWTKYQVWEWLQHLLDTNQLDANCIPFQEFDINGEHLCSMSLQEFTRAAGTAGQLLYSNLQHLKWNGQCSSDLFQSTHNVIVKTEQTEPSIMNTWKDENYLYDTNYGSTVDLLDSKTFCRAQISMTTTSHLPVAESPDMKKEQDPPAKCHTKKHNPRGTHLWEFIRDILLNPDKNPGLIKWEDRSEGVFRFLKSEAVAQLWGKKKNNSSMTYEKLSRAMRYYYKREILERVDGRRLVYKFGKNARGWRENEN
# Summary of the method: as §1
# SPIB = SPIB (Homo sapiens, UniProt Q01892 1-262)
# Sequence of SPIB (Q01892 whole entry): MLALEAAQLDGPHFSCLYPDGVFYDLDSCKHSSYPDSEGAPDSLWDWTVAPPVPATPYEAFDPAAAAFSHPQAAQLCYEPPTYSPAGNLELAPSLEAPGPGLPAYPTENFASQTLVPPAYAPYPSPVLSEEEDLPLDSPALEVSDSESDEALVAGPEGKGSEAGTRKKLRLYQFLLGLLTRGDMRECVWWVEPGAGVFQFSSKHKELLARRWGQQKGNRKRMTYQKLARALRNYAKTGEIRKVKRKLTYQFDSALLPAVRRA
# Summary of the method: as §1
# FEV = target: T4, FEV (Homo sapiens, UniProt Q99581 1-238)
# T4 sequence: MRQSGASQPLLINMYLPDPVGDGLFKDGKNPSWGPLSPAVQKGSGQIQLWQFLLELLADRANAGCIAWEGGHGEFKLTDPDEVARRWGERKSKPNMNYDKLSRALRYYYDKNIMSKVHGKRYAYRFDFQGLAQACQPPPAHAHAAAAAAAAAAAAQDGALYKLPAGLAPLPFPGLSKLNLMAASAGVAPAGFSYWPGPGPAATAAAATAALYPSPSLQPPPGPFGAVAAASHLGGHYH
# Summary of the method: as §1
# ETV5 = ETV5 (Homo sapiens, UniProt P41161 1-510)
# Sequence of ETV5 (P41161 whole entry): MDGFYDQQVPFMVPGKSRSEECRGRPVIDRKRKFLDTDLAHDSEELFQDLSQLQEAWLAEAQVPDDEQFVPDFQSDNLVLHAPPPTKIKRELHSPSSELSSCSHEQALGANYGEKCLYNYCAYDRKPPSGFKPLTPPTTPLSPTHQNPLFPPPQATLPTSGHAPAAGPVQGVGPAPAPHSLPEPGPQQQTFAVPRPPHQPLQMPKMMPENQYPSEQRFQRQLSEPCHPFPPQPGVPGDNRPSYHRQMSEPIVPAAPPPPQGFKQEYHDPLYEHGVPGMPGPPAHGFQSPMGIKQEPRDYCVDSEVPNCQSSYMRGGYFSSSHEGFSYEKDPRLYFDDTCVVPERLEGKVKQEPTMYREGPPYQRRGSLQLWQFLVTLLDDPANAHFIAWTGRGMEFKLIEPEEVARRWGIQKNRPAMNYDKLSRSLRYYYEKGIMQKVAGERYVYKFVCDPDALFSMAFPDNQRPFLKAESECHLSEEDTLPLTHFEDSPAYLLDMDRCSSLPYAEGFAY
# Summary of the method: as §1
# ELF4 = ELF4 (Homo sapiens, UniProt Q99607 1-663)
# Sequence of ELF4 (Q99607 whole entry): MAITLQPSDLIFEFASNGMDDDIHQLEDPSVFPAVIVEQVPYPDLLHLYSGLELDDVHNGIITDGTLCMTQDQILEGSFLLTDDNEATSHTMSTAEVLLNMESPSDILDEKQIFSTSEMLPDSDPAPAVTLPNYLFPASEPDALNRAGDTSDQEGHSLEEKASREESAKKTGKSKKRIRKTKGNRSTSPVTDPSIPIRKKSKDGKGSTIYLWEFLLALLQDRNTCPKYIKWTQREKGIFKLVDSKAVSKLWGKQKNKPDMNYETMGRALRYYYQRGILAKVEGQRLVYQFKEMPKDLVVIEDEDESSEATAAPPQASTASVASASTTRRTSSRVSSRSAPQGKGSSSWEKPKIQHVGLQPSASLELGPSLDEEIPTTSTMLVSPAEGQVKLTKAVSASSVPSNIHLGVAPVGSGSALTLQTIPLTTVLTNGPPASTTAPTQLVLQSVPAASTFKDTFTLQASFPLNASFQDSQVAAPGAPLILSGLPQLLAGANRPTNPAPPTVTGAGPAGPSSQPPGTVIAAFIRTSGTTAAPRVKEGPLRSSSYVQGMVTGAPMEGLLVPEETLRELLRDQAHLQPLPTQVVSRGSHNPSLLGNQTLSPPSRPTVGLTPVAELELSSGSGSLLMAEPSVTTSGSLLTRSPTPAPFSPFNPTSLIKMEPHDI
# Summary of the method: as §1
# ELK4 = target: T5, ELK4 (Homo sapiens, UniProt P28324-2 1-405)
# T5 sequence: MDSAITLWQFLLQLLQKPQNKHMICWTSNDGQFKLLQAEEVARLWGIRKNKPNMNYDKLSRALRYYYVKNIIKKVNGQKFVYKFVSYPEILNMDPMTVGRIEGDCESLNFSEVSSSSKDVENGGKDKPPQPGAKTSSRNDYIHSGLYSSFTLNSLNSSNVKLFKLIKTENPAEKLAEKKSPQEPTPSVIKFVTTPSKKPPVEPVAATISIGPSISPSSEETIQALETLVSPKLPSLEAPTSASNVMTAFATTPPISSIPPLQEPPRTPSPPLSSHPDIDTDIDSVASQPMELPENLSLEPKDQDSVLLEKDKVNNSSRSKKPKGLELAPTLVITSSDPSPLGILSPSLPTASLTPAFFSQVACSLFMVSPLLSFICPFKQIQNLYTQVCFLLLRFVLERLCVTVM
# Summary of the method: as §1
# ETV2 = target: T6, ETV2 (Homo sapiens, UniProt O00321 1-342)
# T6 sequence: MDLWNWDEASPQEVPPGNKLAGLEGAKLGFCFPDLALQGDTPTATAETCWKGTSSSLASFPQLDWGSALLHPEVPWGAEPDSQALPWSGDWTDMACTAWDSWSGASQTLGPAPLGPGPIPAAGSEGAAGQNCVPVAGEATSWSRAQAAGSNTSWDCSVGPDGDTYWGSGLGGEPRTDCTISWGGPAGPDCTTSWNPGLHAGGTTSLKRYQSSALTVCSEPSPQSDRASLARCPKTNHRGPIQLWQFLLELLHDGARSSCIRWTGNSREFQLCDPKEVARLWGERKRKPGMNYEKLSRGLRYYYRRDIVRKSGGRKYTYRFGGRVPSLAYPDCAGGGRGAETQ
# Summary of the method: as §1
# ELF3 = target: T7, ELF3 (Homo sapiens, UniProt P78545 1-371)
# T7 sequence: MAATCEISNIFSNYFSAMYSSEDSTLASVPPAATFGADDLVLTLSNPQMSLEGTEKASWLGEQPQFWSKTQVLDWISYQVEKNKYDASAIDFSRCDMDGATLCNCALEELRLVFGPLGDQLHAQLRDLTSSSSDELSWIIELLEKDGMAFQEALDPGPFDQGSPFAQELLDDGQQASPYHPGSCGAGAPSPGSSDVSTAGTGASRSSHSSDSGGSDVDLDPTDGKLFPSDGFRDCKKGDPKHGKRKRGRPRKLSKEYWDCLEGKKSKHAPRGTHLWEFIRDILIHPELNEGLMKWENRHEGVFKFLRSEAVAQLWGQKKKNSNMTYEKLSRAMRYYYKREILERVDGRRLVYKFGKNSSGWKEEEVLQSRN
# Summary of the method: as §1
# ETV1 = ETV1 (Homo sapiens, UniProt P50549 1-477)
# Sequence of ETV1 (P50549 whole entry): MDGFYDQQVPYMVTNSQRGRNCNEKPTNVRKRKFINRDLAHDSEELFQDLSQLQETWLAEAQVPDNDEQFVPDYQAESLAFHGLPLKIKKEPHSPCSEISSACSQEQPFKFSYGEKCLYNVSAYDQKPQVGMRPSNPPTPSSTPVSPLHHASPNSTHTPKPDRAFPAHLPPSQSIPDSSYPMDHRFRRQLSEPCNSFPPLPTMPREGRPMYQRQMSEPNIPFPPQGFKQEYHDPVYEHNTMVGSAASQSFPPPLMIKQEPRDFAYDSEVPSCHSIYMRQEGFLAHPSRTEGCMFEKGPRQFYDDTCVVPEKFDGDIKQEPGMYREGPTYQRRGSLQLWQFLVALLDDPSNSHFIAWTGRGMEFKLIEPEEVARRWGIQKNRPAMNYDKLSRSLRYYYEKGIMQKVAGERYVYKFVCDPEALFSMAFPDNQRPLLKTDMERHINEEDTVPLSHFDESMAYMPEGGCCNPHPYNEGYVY
# Summary of the method: as §1
# ERF = target: T8, ERF (Homo sapiens, UniProt P50548 1-548)
# T8 sequence: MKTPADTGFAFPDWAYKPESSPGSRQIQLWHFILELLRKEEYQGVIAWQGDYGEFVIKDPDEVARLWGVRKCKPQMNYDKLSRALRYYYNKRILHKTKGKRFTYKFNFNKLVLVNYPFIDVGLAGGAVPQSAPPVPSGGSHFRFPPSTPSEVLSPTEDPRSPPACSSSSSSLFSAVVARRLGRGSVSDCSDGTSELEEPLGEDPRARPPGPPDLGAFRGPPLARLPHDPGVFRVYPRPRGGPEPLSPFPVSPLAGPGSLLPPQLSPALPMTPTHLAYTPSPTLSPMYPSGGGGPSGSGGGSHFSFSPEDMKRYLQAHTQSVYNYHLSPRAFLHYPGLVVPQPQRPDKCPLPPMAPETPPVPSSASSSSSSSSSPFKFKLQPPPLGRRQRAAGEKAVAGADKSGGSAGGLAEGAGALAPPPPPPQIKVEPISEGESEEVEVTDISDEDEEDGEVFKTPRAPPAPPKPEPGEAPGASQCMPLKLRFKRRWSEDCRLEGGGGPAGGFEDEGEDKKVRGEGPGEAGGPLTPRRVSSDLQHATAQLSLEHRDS
# Summary of the method: as §1
# ETV3L = target: T9, ETV3L (Homo sapiens, UniProt Q6ZN32 1-361)
# T9 sequence: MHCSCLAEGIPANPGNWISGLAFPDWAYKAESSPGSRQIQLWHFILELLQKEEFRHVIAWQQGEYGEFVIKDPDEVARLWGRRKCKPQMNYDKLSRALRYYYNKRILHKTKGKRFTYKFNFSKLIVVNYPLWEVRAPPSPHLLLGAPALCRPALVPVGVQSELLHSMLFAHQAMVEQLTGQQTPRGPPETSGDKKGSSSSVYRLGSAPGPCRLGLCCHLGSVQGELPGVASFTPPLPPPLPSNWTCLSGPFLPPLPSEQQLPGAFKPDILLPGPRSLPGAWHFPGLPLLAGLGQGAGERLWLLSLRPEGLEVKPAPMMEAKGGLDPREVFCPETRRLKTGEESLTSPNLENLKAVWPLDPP
# Summary of the method: as §1
# ETS2 = target: T10, ETS2 (Homo sapiens, UniProt P15036 1-469)
# T10 sequence: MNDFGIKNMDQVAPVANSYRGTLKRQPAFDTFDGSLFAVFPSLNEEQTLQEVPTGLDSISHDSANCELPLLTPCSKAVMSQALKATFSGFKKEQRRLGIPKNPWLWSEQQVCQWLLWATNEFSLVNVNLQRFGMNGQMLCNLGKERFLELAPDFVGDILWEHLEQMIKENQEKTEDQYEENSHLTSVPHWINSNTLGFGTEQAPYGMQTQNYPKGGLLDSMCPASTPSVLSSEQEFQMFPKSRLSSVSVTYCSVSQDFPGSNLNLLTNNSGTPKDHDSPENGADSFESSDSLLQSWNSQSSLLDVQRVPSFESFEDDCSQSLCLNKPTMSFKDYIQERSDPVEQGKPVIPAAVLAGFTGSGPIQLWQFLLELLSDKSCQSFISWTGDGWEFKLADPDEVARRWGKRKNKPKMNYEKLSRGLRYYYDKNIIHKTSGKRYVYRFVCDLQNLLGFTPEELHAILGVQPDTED
# Summary of the method: as §1
# SPDEF = target: T11, SPDEF (Homo sapiens, UniProt O95238 1-335)
# T11 sequence: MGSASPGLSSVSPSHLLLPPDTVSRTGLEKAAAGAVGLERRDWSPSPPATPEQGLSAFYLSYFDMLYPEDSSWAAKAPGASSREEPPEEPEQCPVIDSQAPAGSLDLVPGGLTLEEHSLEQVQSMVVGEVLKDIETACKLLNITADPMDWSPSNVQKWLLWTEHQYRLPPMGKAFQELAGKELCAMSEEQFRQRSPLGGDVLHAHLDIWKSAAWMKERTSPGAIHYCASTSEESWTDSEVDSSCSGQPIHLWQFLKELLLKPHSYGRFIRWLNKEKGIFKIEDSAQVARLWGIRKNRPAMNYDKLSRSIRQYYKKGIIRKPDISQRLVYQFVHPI
# Summary of the method: as §1
# ETV7 = target: T12, ETV7 (Homo sapiens, UniProt Q9Y603 1-341)
# T12 sequence: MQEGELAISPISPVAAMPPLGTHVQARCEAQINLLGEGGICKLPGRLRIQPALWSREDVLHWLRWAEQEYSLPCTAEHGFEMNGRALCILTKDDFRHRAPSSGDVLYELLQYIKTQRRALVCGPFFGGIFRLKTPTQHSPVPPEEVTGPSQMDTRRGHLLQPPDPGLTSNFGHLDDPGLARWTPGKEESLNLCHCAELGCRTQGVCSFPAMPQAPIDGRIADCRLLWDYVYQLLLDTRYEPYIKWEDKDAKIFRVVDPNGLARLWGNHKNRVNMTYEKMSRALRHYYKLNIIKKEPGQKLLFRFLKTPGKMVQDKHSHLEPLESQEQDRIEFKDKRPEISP
# Summary of the method: as §1
# ETV3 = target: T13, ETV3 (Homo sapiens, UniProt P41162-2 1-143)
# T13 sequence: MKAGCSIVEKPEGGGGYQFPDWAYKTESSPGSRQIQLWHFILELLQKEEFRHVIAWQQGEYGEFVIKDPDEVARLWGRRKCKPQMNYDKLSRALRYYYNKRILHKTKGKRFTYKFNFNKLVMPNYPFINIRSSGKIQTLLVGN
# Summary of the method: as §1
# ETV6 = ETV6 (Homo sapiens, UniProt P41212 1-452)
# Sequence of ETV6 (P41212 whole entry): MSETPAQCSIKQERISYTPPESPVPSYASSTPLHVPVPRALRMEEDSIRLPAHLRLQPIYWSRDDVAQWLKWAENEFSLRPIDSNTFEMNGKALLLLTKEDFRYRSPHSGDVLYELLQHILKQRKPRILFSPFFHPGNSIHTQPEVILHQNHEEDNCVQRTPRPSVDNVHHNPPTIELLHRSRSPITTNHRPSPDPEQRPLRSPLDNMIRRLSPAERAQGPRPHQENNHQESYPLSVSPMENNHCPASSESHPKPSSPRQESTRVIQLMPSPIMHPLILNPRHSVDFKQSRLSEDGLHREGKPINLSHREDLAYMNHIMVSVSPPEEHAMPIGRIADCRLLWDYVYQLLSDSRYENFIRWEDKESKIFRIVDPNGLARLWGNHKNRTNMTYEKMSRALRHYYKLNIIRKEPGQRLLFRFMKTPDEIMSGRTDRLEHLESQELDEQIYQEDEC
# Summary of the method: as §1
sequence,measurement,setting,value
CCCCTA,binding signal,ELK1,"1.07 fold enrichment (6-mer frequency, TF over GST control)"
same,binding signal,ERG,"1.05 fold enrichment (6-mer frequency, TF over GST control)"
same,binding signal,ELF1,"1.18 fold enrichment (6-mer frequency, TF over GST control)"
same,binding signal,EHF,"1.17 fold enrichment (6-mer frequency, TF over GST control)"
same,binding signal,SPIB,"1.08 fold enrichment (6-mer frequency, TF over GST control)"
same,binding signal,FEV,"1.13 fold enrichment (6-mer frequency, TF over GST control)"
same,binding signal,ETV5,"1.07 fold enrichment (6-mer frequency, TF over GST control)"
same,binding signal,ELF4,"1.2 fold enrichment (6-mer frequency, TF over GST control)"
same,binding signal,ELK4,"1.3 fold enrichment (6-mer frequency, TF over GST control)"
same,binding signal,ETV2,"1.06 fold enrichment (6-mer frequency, TF over GST control)"
same,binding signal,ELF3,"1.3 fold enrichment (6-mer frequency, TF over GST control)"
same,binding signal,ETV1,"1.07 fold enrichment (6-mer frequency, TF over GST control)"
same,binding signal,ERF,"1.04 fold enrichment (6-mer frequency, TF over GST control)"
same,binding signal,ETV3L,"1.13 fold enrichment (6-mer frequency, TF over GST control)"
same,binding signal,ETS2,"1.05 fold enrichment (6-mer frequency, TF over GST control)"
same,binding signal,SPDEF,"1.07 fold enrichment (6-mer frequency, TF over GST control)"
same,binding signal,ETV7,"1.06 fold enrichment (6-mer frequency, TF over GST control)"
same,binding signal,ETV3,"1.06 fold enrichment (6-mer frequency, TF over GST control)"
same,binding signal,ETV6,"1.22 fold enrichment (6-mer frequency, TF over GST control)"
